# Measured values as given in ChEMBL document CHEMBL3988442, “University of Dundee, Small-Polar-MMV Screening Library” (2021).
# Out of some 66,000 compounds screened, about 960 (1.5%) showed an effect of 50% or more. This is one part of a sample in which strong results are shown more often than they occur.
# System: Trypanosoma brucei
# Experiment: Trypanosoma brucei 72 hour study
# Format: functional, organism-based
# Parameters: scale not given: in the data most compounds retested in dose-response had high values
compound,measurement,setting,value
COc1ccnc(N2CCN(C(=O)Cc3ccc(C#N)cc3)CC2)n1,Percent Effect,"30 µM, 30.03 µM",4.593%
Cc1nc(CC(=O)N2CCCN(c3ccc(C#N)cc3)CC2)cs1,Percent Effect,"30 µM, 30.03 µM",7.071%
COc1ccc(CC(=O)N2CCCN(c3ccc(C#N)cc3)CC2)cc1,Percent Effect,"30 µM, 30.03 µM",55.65%
CN1C[C@]2(CC[C@@H](C(=O)N3CCOCC3)CC2)Oc2ccccc2C1=O,Percent Effect,"30.3 µM, […]",-18.99%
CN1CCNC(=O)C12CCN(C(=O)c1ccc3[nH]c(=O)[nH]c3c1)CC2,Percent Effect,"30 µM, 30.03 µM",29.1%
Cc1ccc2[nH]c(C(=O)N3CCC4(CC3)C(=O)NCCN4C)nc2c1,Percent Effect,"30 µM, 30.03 µM",74.91%
Cc1ccc(C(=O)N2CCC3(CC2)C(=O)NCCN3C)cc1O,Percent Effect,"30 µM, 30.03 µM",-5.883%
Cn1cc(C(=O)NCc2cn3c(n2)CN(CC2CCCC2)CC3)cn1.O=C(O)C(F)(F)F.O=C(O)C(F)(F)F,Percent Effect,"30 µM, 30.03 µM",-33.28%
Cc1nc(CO[C@@H]2CN(Cc3cccs3)[C@@H]3COC[C@@H]32)cs1.O=C(O)C(F)(F)F,Percent Effect,"30 µM, 30.03 µM",-14.66%
Cc1cc(S(C)(=O)=O)c(C)c(S(=O)(=O)N2CCCC(C)C2)c1 (centres undefined),Percent Effect,"30 µM, 30.03 µM",0.7387%
O=C(O)C(F)(F)F.O=C1COC2(CCN(CC3CC3)CC2)CN1c1cncnc1,Percent Effect,"30 µM, 30.03 µM",-12.06%
CN(CC(=O)NC(Cc1ccccc1)C1CCCC1)S(C)(=O)=O (centres undefined),Percent Effect,"30.3 µM, […]",62.9%
CS(=O)(=O)CCC(=O)NC(Cc1ccccc1)C1CC1 (centres undefined),Percent Effect,"30.3 µM, […]",70.04%
Cc1ccc(CC(NC(=O)CCS(C)(=O)=O)c2ccccn2)cc1 (centres undefined),Percent Effect,"30 µM, 30.03 µM",-49.38%
CS(=O)(=O)CCC(=O)NC1CC(c2ccccc2Cl)C1 (centres undefined),Percent Effect,"30 µM, 30.03 µM",-26.6%
Cc1c(NC(=O)CN(C)S(C)(=O)=O)cccc1OC1CCCC1,Percent Effect,"30 µM, 30.03 µM",-55.36%
CS(=O)(=O)NCC(=O)NC(Cc1ccccc1)C1CCCC1 (centres undefined),Percent Effect,"30.3 µM, […]",-60.62%
CNc1nc(C)c(C(=O)N2C[C@H]3CC[C@@H]2CN(c2cnccn2)C3)s1,Percent Effect,"30 µM, 30.03 µM",-23.46%
CC1CN(C)CCN1C(=O)c1cnn(-c2cccc(Cl)c2)c1 (centres undefined),Percent Effect,"30.3 µM, […]",-22.44%
same,Percent Effect,"10 mM, 10 mM as filed; unlikely as a test dose",-40.4%
COCC1CC2(CCN(Cc3ccoc3)CC2)CN1C(C)C.O=C(O)C(F)(F)F.O=C(O)C(F)(F)F (centres undefined),Percent Effect,"30 µM, 30.03 µM",26.61%
CCN(CC)C(=O)CN1CCc2nc(C3CCNCC3)nc(NC)c2C1.Cl,Percent Effect,"30.3 µM, […]",-15.23%
CCC(=O)Nc1ccc2c(c1)C1(CCOCC1)CN2CCOC.O=C(O)C(F)(F)F,Percent Effect,"30.3 µM, […]",-49.74%
CN(Cc1ccccc1F)C(=O)Cn1cc(NC(=O)C(C)(C)C)cn1,Percent Effect,"30.3 µM, […]",-0.06216%
CC(C)NC(=O)N1CCN(CC2CC2)CC2(CNC(=O)C2)C1.O=C(O)C(F)(F)F (centres undefined),Percent Effect,"30 µM, 30.03 µM",-4.336%
COc1ccccc1C1(CNCc2ccc(C#N)cc2)CCOCC1,Percent Effect,"30.3 µM, […]",29.93%
COc1ccccc1C1(CNCc2cccc(C#N)c2)CCOCC1,Percent Effect,"30.3 µM, […]",67.18%
COc1ccccc1C1(CNCc2cccc(O)c2)CCOCC1,Percent Effect,"30.3 µM, […]",15.56%
Cc1cc(Oc2ccc(NC(=O)C3CC3)cc2)cc(C2CCNCC2)n1.Cl,Percent Effect,"30.3 µM, […]",99.81%
CC(=O)Nc1ccc(Oc2cc(C)nc(C3CCCNC3)c2)cc1.Cl (centres undefined),Percent Effect,"30.3 µM, […]",-25.31%
CC(=O)Nc1ccc(Oc2cc(C)nc(C3CCNCC3)c2)cc1.Cl,Percent Effect,"30.3 µM, […]",0.5571%
CS(=O)(=O)N1CCC(Nc2ccnc3ccc(Cl)cc23)CC1,Percent Effect,"30.3 µM, […]",-667%
COCC(=O)N1CCC(Nc2ccnc3ccc(Cl)cc23)CC1,Percent Effect,"30.3 µM, […]",-10.12%
NC(=O)CN1CCC(Nc2ccnc3ccc(Cl)cc23)CC1,Percent Effect,"30.3 µM, […]",62.45%
O=C1N(Cc2ccc(F)c(F)c2)CCCC1(O)CNCC1CCCCC1 (centres undefined),Percent Effect,"30 µM, 30.03 µM",-26.1%
CC(NC(=O)CCC(C)(C)C)C(=O)Nc1ccc(-n2cncn2)cc1 (centres undefined),Percent Effect,"30 µM, 30.03 µM",-4.525%
O=C1N(Cc2ccc(F)c(F)c2)CCCC12CCN(C1CCCCC1)C2 (centres undefined),Percent Effect,"30 µM, 30.03 µM",6.711%
O=C1N(Cc2ccc(F)c(F)c2)CCCC12CCN(C1CCSCC1)C2 (centres undefined),Percent Effect,"30 µM, 30.03 µM",50.02%
O=C1N(Cc2ccc(F)c(F)c2)CCCC12CCN(C1CCCC1)C2 (centres undefined),Percent Effect,"30 µM, 30.03 µM",-86.64%
COCCNC(=O)[C@@]12CCO[C@@H]1CCN(Cc1ccc(OC)cc1)C2.O=C(O)C(F)(F)F,Percent Effect,"30 µM, 30.03 µM",7.509%
CS(=O)(=O)c1ccc(CN2C[C@H]3CC[C@@H]2CN(c2ncccn2)C3)cc1,Percent Effect,"30 µM, 30.03 µM",-59.99%
Cc1ccc(C#N)c(N2CCC(c3nccn3CCN(C)C)CC2)n1,Percent Effect,"30 µM, 30.03 µM",57.26%
Cc1ccc(C#N)c(N2CCC(c3nccn3Cc3cscn3)CC2)n1,Percent Effect,"30 µM, 30.03 µM",31.21%
CN(C)CCn1ccnc1C1CCN(c2cc(N)nc(N)n2)CC1,Percent Effect,"30 µM, 30.03 µM",1.166%
O=C1C[C@H]2CC[C@@H](CN1)N2C(=O)CCc1ccc2c(c1)OCO2,Percent Effect,"30.3 µM, […]",6.652%
COc1ccc(C2=CCN(C(=O)C3CCC3)CC2)cc1,Percent Effect,"30.3 µM, […]",-20.1%
COc1ccc(C2=CCN(C(=O)C3CCN(C)C(=O)C3)CC2)cc1 (centres undefined),Percent Effect,"30 µM, 30.03 µM",57.6%
Cc1ccc(C2=CCN(C(=O)C3CCN(C)C(=O)C3)CC2)cc1 (centres undefined),Percent Effect,"30.3 µM, […]",-12.11%
CC(C)OCCCN(Cc1ccncc1)Cc1cccc(F)c1.Cl,Percent Effect,"30.3 µM, […]",-29.62%
Cc1ccccc1C1(C(=O)NCCN2CCC(C)CC2)CCOCC1,Percent Effect,"30.3 µM, […]",1.423%
COc1ccccc1C1(CNc2snc(Cl)c2C#N)CCCC1,Percent Effect,"30.3 µM, […]",35.81%
N#Cc1c(Cl)nsc1NCC1(c2ccccc2)CCC1,Percent Effect,"30.3 µM, […]",100.1%
COc1ccccc1C1(CNc2snc(Cl)c2C#N)CCOCC1,Percent Effect,"30.3 µM, […]",0.1302%
Cc1cccc(N2CCc3ncc(CNc4ccccn4)n3CC2)n1.O=C(O)C(F)(F)F.O=C(O)C(F)(F)F,Percent Effect,"30.3 µM, […]",-45.99%
Cl.NCC(=O)N1CCCC1c1nccnc1Nc1ncccn1 (centres undefined),Percent Effect,"30.3 µM, […]",-17.2%
C=C(C)CN1CCN(Cc2cnc(-c3ccc(OC)cc3)nc2)CC1.O=C(O)CC(O)(CC(=O)O)C(=O)O,Percent Effect,"30.3 µM, […]",2.32%
Cc1ccc(N[C@@H]2CN(Cc3cc(C)on3)C[C@@H]3CCCO[C@@H]32)nn1.O=C(O)C(F)(F)F.O=C(O)C(F)(F)F,Percent Effect,"30.3 µM, […]",-34.05%
COc1ccccc1N1CCC(NCc2c(C)noc2C)C1 (centres undefined),Percent Effect,"30 µM, 30.03 µM",-20.42%
Cc1noc(CNc2c(N3CCCC3)cccc2N2CCCC2)n1,Percent Effect,"30.3 µM, […]",-1.503%
Cc1noc(C)c1CNc1c(N2CCCC2)cccc1N1CCCC1,Percent Effect,"30.3 µM, […]",99.93%
O=C(NCc1ccco1)[C@@H]1CCO[C@@H]2CCN(C3CCOCC3)C[C@H]21.O=C(O)C(F)(F)F,Percent Effect,"30 µM, 30.03 µM",-32.7%
CC(=O)N1[C@H](CN(C)C)C[C@@H]2CN(C(=O)c3ccno3)CC[C@@H]21.O=C(O)C(F)(F)F,Percent Effect,"30.3 µM, […]",5.246%
Cc1nc(C)n(CC2CN(Cc3ccccc3OC(C)C)CCO2)n1 (centres undefined),Percent Effect,"30.3 µM, […]",101%
Cc1nc(C)n(CC2CN(Cc3ccccc3C#N)CCO2)n1 (centres undefined),Percent Effect,"30.3 µM, […]",19.46%
Cc1nc(C)n(CC2CN(Cc3cccc4ccccc34)CCO2)n1 (centres undefined),Percent Effect,"30.3 µM, […]",20.23%
Cn1cc(CN2CCC[C@]3(C[C@@H](Oc4ncccc4F)CO3)C2)cn1.O=C(O)C(F)(F)F.O=C(O)C(F)(F)F,Percent Effect,"30.3 µM, […]",0.8954%
CNC(=O)[C@H]1C[C@@H]2CN(Cc3ccccc3)C[C@H]1O2.O=C(O)C(F)(F)F,Percent Effect,"30.3 µM, […]",0.1079%
CN1CCN(c2ncccn2)CC(C(=O)N(C)C)C1 (centres undefined),Percent Effect,"30.3 µM, […]",-26.5%
CN(C)Cc1nc2c(o1)CN(S(=O)(=O)c1cccs1)C2.O=C(O)C(F)(F)F,Percent Effect,"30.3 µM, […]",5.819%
Cn1ncc(CN2CCc3onc(-c4cccc(F)c4)c3C2)c1C1CC1,Percent Effect,"30 µM, 30.03 µM",32.05%
Fc1cccc(-c2noc3c2CN(Cc2cncn2C2CC2)CC3)c1,Percent Effect,"30 µM, 30.03 µM",24.68%
CC(C(=O)N(C)C)N1CCc2onc(-c3cccc(F)c3)c2C1 (centres undefined),Percent Effect,"30 µM, 30.03 µM",-18.33%
CC(C)Cc1nc(CN2CCc3onc(-c4cccc(F)c4)c3C2)no1,Percent Effect,"30 µM, 30.03 µM",18.46%
CC(C)c1nc(CN2CCc3onc(-c4cccc(F)c4)c3C2)no1,Percent Effect,"30 µM, 30.03 µM",51.01%
CC(C)(C)c1nc(CN2CCc3onc(-c4cccc(F)c4)c3C2)no1,Percent Effect,"30 µM, 30.03 µM",51.86%
Cn1cc(CNC2CC3(CCN(S(C)(=O)=O)CC3)c3ccccc32)cn1.O=C(O)C(F)(F)F (centres undefined),Percent Effect,"30.3 µM, […]",-14.03%
CC(C)c1nnc(N2C[C@@H]3CC[C@H](C2)N(CC2CCC2)C3)s1,Percent Effect,"30 µM, 30.03 µM",-2.589%
CN(C)Cc1cnc(C2CCN(C(=O)c3ccccc3F)C2)[nH]1.Cl (centres undefined),Percent Effect,"30.3 µM, […]",3.217%
O=C(Cn1ccc2sccc2c1=O)NCCCc1ccccc1,Percent Effect,"30 µM, 30.03 µM",-11.95%
Cn1cccc1C(=O)N1CCC2(CC1)CC(N1CCOCC1)C2.O=C(O)C(F)(F)F,Percent Effect,"30.3 µM, […]",-54.57%
CN(C)CCN(C)C(=O)NC1CCC(Oc2ccccc2C#N)CC1 (centres undefined),Percent Effect,"30 µM, 30.03 µM",7.047%
CN(C)C1(C(=O)NC2CCC(Oc3ccccc3C#N)CC2)CCC1 (centres undefined),Percent Effect,"30 µM, 30.03 µM",-17.82%
CCNC(=O)NC1CCC(Oc2ccccc2C#N)CC1 (centres undefined),Percent Effect,"30 µM, 30.03 µM",74.2%
CCOCc1ccc(CNc2cncc(-n3cccn3)n2)cc1,Percent Effect,10 µM,-32.35%
CC(NC(=O)C(C)(C)C)c1cc(O)nc(-c2cccnc2)n1 (centres undefined),Percent Effect,"30.3 µM, […]",-7.147%
CC(=O)N1CCN(C(=O)c2csc(-c3ccc(C)cc3C)n2)CC1,Percent Effect,10 µM,-21.97%
CC(=O)NCC1CCN(C(=O)c2csc(-c3ccc(C)cc3C)n2)CC1,Percent Effect,"30 µM, 30.03 µM",56.57%
CC(=O)N1CCCN(C(=O)c2csc(-c3ccc(C)cc3C)n2)CC1,Percent Effect,"30 µM, 30.03 µM",20.93%
CN(C)C1CCC2(CCN(Cc3nccn3C)CC2)c2ccccc21.O=C(O)C(F)(F)F.O=C(O)C(F)(F)F (centres undefined),Percent Effect,"30.3 µM, […]",-42.21%
CNCC(=O)N1CC(c2cc(Nc3ncccn3)nc(C)n2)C1.Cl,Percent Effect,"30 µM, 30.03 µM",-14.51%
Cn1cnnc1C1CCCN(C(=O)c2cc(-c3ccccc3)on2)C1 (centres undefined),Percent Effect,"30 µM, 30.03 µM",-25.06%
CCN(CC)CCCNCc1cc2cc(C)ccc2[nH]c1=O,Percent Effect,"30.3 µM, […]",-2.792%
CCN(CC)CCCNCc1cc2cccc(C)c2[nH]c1=O,Percent Effect,"30.3 µM, […]",-3.275%
CCN(CC)CCCNCc1cc2cc(C)cc(C)c2[nH]c1=O,Percent Effect,"30.3 µM, […]",66.62%
